Screening data (PubChem BioAssay)
Compounds with a hit are over-represented: about 3.5% of the library has one in this group of screens.
Mtb FBA inh = Mtb fructose-bisphosphate aldolase inhibition; P9WQA3; inhibition, % at 1 µM; purified M. tuberculosis FBA, fluorescence read-out; AID 588726; hit rate 2.3% among 360,000; in the data active means inhibition above about 27%
Target sequence (P9WQA3 whole entry, looked up): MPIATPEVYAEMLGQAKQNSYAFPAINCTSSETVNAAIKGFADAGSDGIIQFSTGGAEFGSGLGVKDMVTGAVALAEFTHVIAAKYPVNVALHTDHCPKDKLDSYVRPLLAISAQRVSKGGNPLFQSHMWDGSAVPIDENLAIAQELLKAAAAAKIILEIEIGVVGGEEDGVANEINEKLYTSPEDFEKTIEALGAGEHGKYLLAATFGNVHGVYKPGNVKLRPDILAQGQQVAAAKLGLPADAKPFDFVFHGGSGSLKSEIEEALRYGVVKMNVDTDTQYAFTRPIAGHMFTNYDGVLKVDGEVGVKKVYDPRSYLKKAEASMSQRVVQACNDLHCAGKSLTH
Rv3671c inh = Rv3671c (M. tuberculosis) protease inhibition; P9WHR9; inhibition, % at 5.96 µM; hit rate 0.048% among 320,000; AID 2606; in the data active means inhibition above about 38%;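 further: extracellular domain of Rv3671c used as enzyme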
UGM FP inh = inhibitors of M. tuberculosis UDP-galactopyranose mutase. P9WIQ1. purified UGM, fluorescence polarization probe displacement. inhibition, % at 10 µM. hit rate 0.06% among 320,000. AID 504406; in the data active means inhibition above about 10%, passing the limit was not always enough
GDH-TPI counter = counter-screen for M. tuberculosis FBA inhibitors: GDH-TPI coupled enzymes | GDH-TPI coupled enzyme counterscreen, NADH absorbance | inhibition, % at 4.8 µM | hit rate 1.2% among 360,000; in the data active means inhibition above about 30%
Of the large screens only hits and unclear results are named; the others gave an inactive call.

CCOC(=O)c1sc2nc(CC(=O)OC)nc(NCCN(CC)CC)c2c1C	Mtb FBA inh 132
Cc1nc2scc(C)n2c(=O)c1S(=O)(=O)NCCc1ccccc1	none
COc1ccc(Oc2coc3c(CN(C)C)c(O)ccc3c2=O)cc1	none
COc1ccc(-c2cc(C(F)(F)F)nc(SCC(=O)NCc3ccco3)n2)cc1OC	GDH-TPI counter 31
CN(C)c1ccc(C(=O)C(O)c2ccccc2Cl)cc1 (stereo unspecified)	GDH-TPI counter 46 (no result: Rv3671c inh, UGM FP inh)
COc1cccc(CNC(=O)C2(C)Oc3ccccc3NC2=O)c1 (stereo unspecified)	none
O=C1CCCC2=C1C1(CCCCC1)N=C(Nc1nc3ccccc3o1)N2	GDH-TPI counter 51
Cc1cc(=O)oc(C)c1C(=O)NCCc1ccccc1	none
O=S(=O)(NCC1CCCO1)c1ccc(-c2ccc(Cl)cc2)cc1 (stereo unspecified)	none
CN(C(=O)CN1C(=O)S/C(=C\c2ccc(Cl)cc2)C1=O)C1CCS(=O)(=O)C1 (stereo unspecified)	GDH-TPI counter 38
CN(C)/C=C1\N=C(c2ccc3c(c2)OCO3)OC1=O	GDH-TPI counter 53
CC1OC(OC2C(Oc3c(-c4ccc(O)cc4)oc4cc(O)cc(O)c4c3=O)OC(COC3O[C@@H](C)[C@H](O)[C@@H](O)C3O)C(O)C2O)C(O)C(O)C1O (stereo partly specified)	none
COc1cccc(/C=C/c2nc(C#N)c(NCC(C)C)o2)c1	Mtb FBA inh active
COc1ccc(C(=O)/C=C/N2CCCCC2)cc1OC	GDH-TPI counter 50.0
CCOC(=O)c1c(C)[nH]c(C(=O)N2CCN(c3ccc(OC)cc3)CC2)c1C	none
CCn1c(=O)c(=O)[nH]c2cc(C(=O)NC3CCCc4ccccc43)ccc21 (stereo unspecified)	GDH-TPI counter 31
COc1cc2ccccc2cc1C(=O)Nc1ccccc1N1CCCC1	Mtb FBA inh active
CC(C)Nc1cc(C(C)(C)C)nc2c(-c3ccccc3)cnn12	Mtb FBA inh 29
CC(C)Oc1ccc(CNS(=O)(=O)c2csc(C(N)=O)c2)cc1	none
O=C(O)c1cccc(-c2nc3ccccc3[nH]2)c1	Mtb FBA inh 112
COc1ccc(C(=O)OCCN2CCN(C3=NS(=O)(=O)c4ccccc43)CC2)cc1OC	none
CN(C)c1ccc2c(c1[N+](=O)[O-])Cc1ccccc1-2	none (no result: Rv3671c inh, UGM FP inh)
CCCCc1cc(=O)oc2cc(OCC(=O)N3CCC(C(=O)O)(c4ccccc4)CC3)ccc12	none
Cc1c(OCC(=O)Nc2cccnc2)ccc2c3c(c(=O)oc12)CCC3	none
O=C(Cn1c(=O)cnc2ccccc21)NC1CCC(O)CC1 (stereo unspecified)	none
CC1CCCCN1C(=O)c1cc2c(=O)n3ccccc3nc2s1 (stereo unspecified)	Mtb FBA inh 101
CN(C(=O)CN1C(=O)S/C(=C\c2ccccc2)C1=O)C1CCS(=O)(=O)C1 (stereo unspecified)	GDH-TPI counter 45
CC(=O)Nc1cccc(-c2nc3ccc(NC(C)=O)cc3[nH]2)c1	Mtb FBA inh active
O=C(/C=C/c1ccco1)Nc1scc(-c2ccccc2)c1C(=O)O	GDH-TPI counter 66
O=C(COC(=O)CC1CCCC1)Nc1ccccc1[N+](=O)[O-]	none
COc1cc(-c2cc3nc4ccccc4n3c(N)c2C#N)cc(OC)c1OC	Mtb FBA inh active
COc1ccc(-c2nn(-c3ccccc3)cc2/C=N/NC(=O)c2cccc(S(=O)(=O)Nc3ccccc3Cl)c2)cc1	GDH-TPI counter 32
Cc1ccccc1S(=O)(=O)/N=C(/Nc1nc2ccccc2s1)c1ccccc1	GDH-TPI counter 43.7
CCOC(=O)[C@H]1[C@H]2COc3ccc(OC)cc3[C@@H]2N2C(=O)c3cc(C)ccc3NC(=O)[C@@]12C	none
COc1ccc(-c2cc(-c3ccccc3)nc(Cl)n2)cc1OC	GDH-TPI counter 33
Cc1cccc(NC(=O)CSc2nnc(CNC(=O)c3ccco3)n2C)c1C	none
COc1ccc(C2CC(c3ccccc3C(F)(F)F)=NN2c2ccc(S(N)(=O)=O)cc2)cc1 (stereo unspecified)	Mtb FBA inh active (no result: Rv3671c inh, UGM FP inh)
Fc1ccccc1N1CC(c2ccccc2)C(c2cccs2)=N1 (stereo unspecified)	Mtb FBA inh 161
Cc1cc(=O)oc(C)c1C(=O)NCc1c(F)cc(F)cc1F	GDH-TPI counter 36
COc1ccccc1CNc1nc(Nc2ccc(C)cc2C)c2sccc2n1	none (no result: Rv3671c inh, UGM FP inh)
CC(Sc1ncccn1)C(=O)N1CCc2ccccc21 (stereo unspecified)	none (no result: Rv3671c inh, UGM FP inh)
COc1nccnc1NS(=O)(=O)c1ccc(N=Cc2c(C)[nH]n(-c3ccc(C)c(C)c3)c2=O)cc1	GDH-TPI counter 32
CC1(C)Cc2c(c(N3CCCC3)nc3sc4c(N5CCN(CCO)CC5)ncnc4c23)CO1	GDH-TPI counter 33
Cc1ccn2cc(-c3ccc(NC(=O)c4ccco4)cc3)nc2c1	GDH-TPI counter 33
Cc1nc(N/N=C/c2cccc(F)c2)cc(N2CCOCC2)n1	none
CC(C)CCn1nnnc1CN1CCN(C(=O)c2ccco2)CC1	none
COc1ccc(CC(N)c2csc(Nc3cc(NCc4ccco4)ncn3)n2)cc1 (stereo unspecified)	none (no result: Rv3671c inh, UGM FP inh)
CC1(C)ON=C(c2cccc(F)c2)NC1=O	none (no result: Rv3671c inh, UGM FP inh)
Cc1cc(=O)oc2c(C(=O)/C=C\c3cccs3)c(O)ccc12	GDH-TPI counter 42
O=C(O)c1cccc(Cn2c(Cl)c(/C=N/NC(=O)c3ccccc3O)sc2=O)c1	GDH-TPI counter 54
Cc1nc2ccccn2c1C(=O)N/N=C/c1ccc2c(c1)OCO2	GDH-TPI counter 42
CC(CNC(=O)c1ccc(OC2CCN(Cc3ccccn3)CC2)cc1)c1ccccc1 (stereo unspecified)	none
Oc1ccc(C=NNc2ccccn2)c(O)c1	GDH-TPI counter 41 (no result: Rv3671c inh, UGM FP inh)
COc1ccccc1/C=C/C(=O)OCCN1C(=O)c2ccccc2C1=O	none
Cc1c(OCC(=O)NCCCn2ccnc2)ccc2c3c(c(=O)oc12)CCC3	none
COc1cccc(OC)c1C(=O)Nc1ccccc1N1CCCC1	none
CCN(CC)C(=O)C1=C(C)N(Cc2ccccc2)C(=O)C(CC(=O)NCc2ccco2)C1 (stereo unspecified)	none (no result: Rv3671c inh, UGM FP inh)
N#CC(c1ccc(O)cc1)N1CCN(C(C#N)c2ccc(O)cc2)CC1 (stereo unspecified)	GDH-TPI counter 82.1 (no result: Rv3671c inh, UGM FP inh)
COc1ccc(C(CC(=O)c2ccc(O)cc2)S(=O)(=O)c2ccc(C)cc2)cc1 (stereo unspecified)	GDH-TPI counter 34
O=C(NCc1cccnc1)c1ccc(=O)oc1	GDH-TPI counter 43.4
COc1ccc(NS(=O)CCCc2ccccc2)cc1 (stereo unspecified)	none (no result: Rv3671c inh, UGM FP inh, GDH-TPI counter)
COc1cc(/C=C/C(=O)c2c(O)ccc3c(C)cc(=O)oc23)ccc1O	GDH-TPI counter 50
COc1ccc(-c2cn3cccnc3n2)cc1NC(=O)C(C)C	GDH-TPI counter 33.7
CCOCCCn1c(=NC(=O)c2cccs2)c(C#N)cc2c(=O)n3cccc(C)c3nc21	Mtb FBA inh active
O=C(CC1C(=O)NCCN1Cc1c(F)cccc1Cl)NCCCN1CCCC1=O (stereo unspecified)	none
C=CCNC(=O)Cc1ccc(S(=O)(=O)N2CCOCC2)s1	none
Cc1oc2c(CN(C)C)c(O)ccc2c(=O)c1-c1cscn1	Mtb FBA inh 65.9
CC1(C)Oc2cc3oc(-c4cc(O)cc(O)c4)cc3cc2CC1O (stereo unspecified)	Mtb FBA inh 89
C[C@@H]1C(c2cccc(Cl)c2)=NN(c2ccc(Br)cc2)[C@H]1C(=O)N1CCOC1=O	Mtb FBA inh 56 (no result: Rv3671c inh, UGM FP inh)
CN(CC(=O)Nc1ccccc1Cl)C1CCS(=O)(=O)C1 (stereo unspecified)	none
O=C(O)c1cc2c(s1)-c1ccccc1OC2	Mtb FBA inh active (no result: UGM FP inh)
CC1(C(=O)NCCCN2CCCC2=O)CCN1CCc1ccccc1 (stereo unspecified)	none (no result: Rv3671c inh, UGM FP inh)
COc1cccc(OC)c1NC(=O)C1CCCN1C(=O)Nc1ccccc1F (stereo unspecified)	none (no result: Rv3671c inh, UGM FP inh)
